Assay [1] is described as follows: compounds binding Alexa647 anti-His antibody – biochemical, small-molecule microarray, 635 nm fluorescence, artefact control for SMM control protein annotation, primary screen (AID 1128).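 Note: score merges feature fluorescence with signal-to-noise for each printed compound spot.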 Conditions: higher = more signal.
Assay [2] concerns Human papillomavirus type 1a E7 protein (residues 1-88). Kind of assay: HPV1a E7 small-molecule binders, primary screen, biochemical, small-molecule microarray, residues 1-88, 635 nm (AID 1129). Conditions: small-molecule microarray binding, fluorescence 635 nm; higher = more signal.
Assay [3] addresses Focal adhesion kinase 1 (Homo sapiens) (UniProt Q05397). Briefly: PTK2 protein binding on printed compound slides – biochemical, small-molecule microarray, 635/667 nm fluorescence, BSA, DTT, primary screen (AID 1130).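 Note: composite of spot emission at 667 nm and signal to noise over triplicate slides.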 Conditions: 635 nm fluorescence, higher = more signal.
Assay [4] has as its system Fibrinogen (Alexa647-labelled). Briefly: Alexa647-fibrinogen binding to printed small molecules – biochemical, small-molecule microarray, 635/667 nm fluorescence, artefact control for SMM control-protein annotation, profiling panel (AID 1131).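 Note: z-score merges 667 nm fluorescence with per-spot signal-to-noise over triplicate slides.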 Conditions: fibrinogen-A647 binding fluorescence, higher = more signal.
Assay [5] has as its target Follistatin (Homo sapiens) (UniProt P19883). Briefly: FST protein binding to printed compounds – biochemical, small-molecule microarray, 635/667 nm fluorescence, primary screen (AID 1132). Conditions: 635 nm fluorescence, higher = more signal.
The target in assay [6] is Fibroblast growth factor 2 (Homo sapiens) (UniProt P09038). Briefly: basic fibroblast growth factor binding to printed compounds – biochemical, small-molecule microarray, 635/667 nm fluorescence, primary screen (AID 1133). The following applies: FGF2, fluorescence 635/667, higher = more signal.
Assay [7] can be described thus: JC-1 mitochondrial potential readout, lung cancer cells – cell-based, A549, JC-1 fluorescence, basal, 24 h, 100 nL, profiling panel (AID 1138).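 Note: A549 lung adenocarcinoma cells under basal conditions with no added stimulus; test concentration not given here.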 The following applies: higher = more signal.
In assay [8] the test system is Lefty1. Briefly: Lefty1 protein binding to printed compounds – biochemical, small-molecule microarray, 635/667 nm fluorescence, primary screen (AID 1139). The following applies: fluorescence 635/667, higher = more signal.
In assay [9] the test system is wheat germ agglutinin (Triticum aestivum), Alexa647-labelled. Kind of assay: Alexa647-WGA lectin binding to printed small molecules – biochemical, small-molecule microarray, 635/667 nm fluorescence, artefact control for SMM control-protein annotation, profiling panel (AID 1140).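 Note: score merges 667 nm feature emission with signal to noise over triplicate slides.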 The following applies: WGA-A647 binding, 635 nm fluorescence, higher = more signal.
For assay [10], the target named is Luciferin 4-monooxygenase (Photinus pyralis) (UniProt P08659). Briefly: inhibition of purified Photinus pyralis luciferase – biochemical, luminescence, purified enzyme, 2006 set, primary screen (AID 1141).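 Note: cell-free assay with purified firefly luciferase at 100 ng per well in PBS; test concentration not given here.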 Conditions: purified firefly luciferase, SteadyGlo luminescence, 30 min; higher = more signal, called active from +8 up or from −8 down.
In assay [11] the test system is Wnt5a (protein binding on small-molecule microarray). Kind of assay: small molecules binding Wnt5a protein – biophysical, small-molecule microarray, 635/667 nm fluorescence, primary screen (AID 1142).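 Note: fluorescence read at 667 nm with signal to noise per printed feature.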 Conditions: 635 nm fluorescence, higher = more signal.
The nature of assay [12]: ATP-based viability of Huh7 replicon cells – cell-based, CellTiter-Glo luminescence, basal, 48 h, cytotoxicity control for HCV replication inhibitor project, primary screen (AID 1143).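 Note: Huh7 hepatoma cells carrying a hepatitis C replication reporter with no stimulus; test concentration not given here.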 The following applies: higher = more signal, called active from +8 up or from −8 down. For orientation: A replicon is a self-replicating genome or part of one, used to study replication in cells.

Assay [13] can be described thus: Pseudomonas biofilm growth suppression – PAO1 strain, BacTiter-Glo luminescence, LB-PBS, primary screen (AID 1144). The following applies: P. aeruginosa PAO1 biofilm, 12 h, higher = more signal.
The nature of assay [14]: basal CRE-LacZ reporter activity in PC12 – cell-based, unstimulated, primary screen (AID 1145). The following applies: no forskolin, luminescence, 4.5 h, higher = more signal, called active from +8 up or from −8 down.
Assay [15] can be described thus: forskolin-driven CRE-LacZ activity in PC12 – cell-based, CRE-LacZ reporter, forskolin-stimulated, primary screen (AID 1146).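 Note: PC12 cells with 6xCRE LacZ reporter stimulated by forskolin 10 µM; beta-galactosidase reporter signal reflecting CREB driven transcription.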 The following applies: luminescence, 4.5 h, higher = more signal, called active from +8 up or from −8 down.
Assay [16] deals with Streptavidin (Streptomyces avidinii) (UniProt P22629). Briefly: compounds binding control protein streptavidin – biophysical, small-molecule microarray, 635/667 nm fluorescence, artefact control for SMM compound annotation, primary screen (AID 1147).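 Note: signal reflects streptavidin binding to arrayed compounds as a control protein.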 The following applies: higher = more signal.
The nature of assay [17]: probe aInhba binding on compound microarray – biochemical, small-molecule microarray, 635/667 nm fluorescence, primary screen (AID 1148).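 Note: score merges 667nm spot fluorescence with signal-to-noise for antibody binding to printed compounds.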 The following applies: higher = more signal.
Assay [18] has as its target Torsin-1A (Homo sapiens) (UniProt O14656). Briefly: TOR1A wild-type binding on microarray – cell lysate, small-molecule microarray, lysate, 635/667 nm, primary screen (AID 1149). Conditions: COS7 hTOR1A-WT lysate, 635 nm fluorescence, higher = more signal.
Assay [19] shares this target. Kind of assay: torsin A mutant lysate binding on microarrays – cell lysate, small-molecule microarray, COS7 lysate, 635/667 nm fluorescence, primary screen (AID 1150).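 Note: score pools 667 nm emission and signal to noise measuring lysate protein binding.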 The following applies: COS7 hTOR1A mutant lysate, 635 nm fluorescence, higher = more signal.
Assay [20] concerns Sonic hedgehog protein (Shh). Kind of assay: Sonic hedgehog microarray binding compounds – biochemical, small-molecule microarray, 635/667 nm fluorescence, primary screen (AID 1151).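 Note: Shh protein binding to compounds spotted on small-molecule microarray slides; score combines spot fluorescence intensity with signal-to-noise across triplicate slides.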 The following applies: 635 nm fluorescence, higher = more signal.

Calls of active or inactive are those of the source. Unless noted, the rule behind the calls is not given here.

Fibroblast growth factor 2 (Homo sapiens), sequence (P09038 whole entry, looked up): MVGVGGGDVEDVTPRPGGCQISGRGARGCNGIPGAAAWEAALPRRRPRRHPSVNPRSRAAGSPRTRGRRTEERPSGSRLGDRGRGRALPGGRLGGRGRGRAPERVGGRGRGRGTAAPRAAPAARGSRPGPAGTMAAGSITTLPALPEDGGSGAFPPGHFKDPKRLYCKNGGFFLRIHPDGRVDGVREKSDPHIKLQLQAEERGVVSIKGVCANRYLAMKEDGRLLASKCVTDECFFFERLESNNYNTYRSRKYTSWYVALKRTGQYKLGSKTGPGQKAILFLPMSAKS
Focal adhesion kinase 1 (Homo sapiens), sequence (Q05397 whole entry, looked up): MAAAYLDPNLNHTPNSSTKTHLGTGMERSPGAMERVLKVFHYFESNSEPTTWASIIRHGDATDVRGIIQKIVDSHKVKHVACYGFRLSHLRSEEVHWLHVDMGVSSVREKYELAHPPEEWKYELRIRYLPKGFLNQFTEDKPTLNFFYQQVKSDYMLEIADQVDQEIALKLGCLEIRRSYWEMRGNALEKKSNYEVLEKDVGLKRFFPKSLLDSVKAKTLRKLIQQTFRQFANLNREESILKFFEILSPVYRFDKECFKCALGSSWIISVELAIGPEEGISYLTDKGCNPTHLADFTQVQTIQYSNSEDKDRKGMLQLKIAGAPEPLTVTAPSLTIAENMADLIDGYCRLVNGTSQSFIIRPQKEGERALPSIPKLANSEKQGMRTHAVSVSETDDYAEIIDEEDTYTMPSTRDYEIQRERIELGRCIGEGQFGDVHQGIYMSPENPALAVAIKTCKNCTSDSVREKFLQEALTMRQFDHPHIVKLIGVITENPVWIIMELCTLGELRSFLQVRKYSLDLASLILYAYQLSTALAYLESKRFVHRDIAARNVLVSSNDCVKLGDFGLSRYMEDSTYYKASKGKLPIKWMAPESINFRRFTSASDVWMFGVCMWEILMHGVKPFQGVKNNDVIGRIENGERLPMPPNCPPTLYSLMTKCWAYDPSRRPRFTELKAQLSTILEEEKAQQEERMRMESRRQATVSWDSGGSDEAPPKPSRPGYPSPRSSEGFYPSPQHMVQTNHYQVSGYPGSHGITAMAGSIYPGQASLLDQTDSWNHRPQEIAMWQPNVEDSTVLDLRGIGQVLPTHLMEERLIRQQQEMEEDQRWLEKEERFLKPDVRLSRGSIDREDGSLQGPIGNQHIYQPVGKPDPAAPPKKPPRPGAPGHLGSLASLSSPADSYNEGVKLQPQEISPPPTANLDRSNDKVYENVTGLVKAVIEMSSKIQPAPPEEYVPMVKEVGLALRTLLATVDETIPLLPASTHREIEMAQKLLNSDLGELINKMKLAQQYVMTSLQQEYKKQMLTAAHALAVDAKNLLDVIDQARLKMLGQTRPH
Torsin-1A (Homo sapiens), sequence (O14656 whole entry, looked up): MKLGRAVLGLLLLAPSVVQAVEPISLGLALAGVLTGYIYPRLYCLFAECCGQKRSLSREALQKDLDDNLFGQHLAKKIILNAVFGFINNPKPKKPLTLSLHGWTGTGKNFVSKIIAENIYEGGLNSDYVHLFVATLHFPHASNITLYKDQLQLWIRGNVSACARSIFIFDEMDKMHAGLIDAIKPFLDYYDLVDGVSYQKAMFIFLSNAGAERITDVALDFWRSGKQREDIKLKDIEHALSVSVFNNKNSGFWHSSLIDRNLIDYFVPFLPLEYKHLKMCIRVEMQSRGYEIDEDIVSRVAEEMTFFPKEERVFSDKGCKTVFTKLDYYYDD
Streptavidin (Streptomyces avidinii), sequence (P22629 whole entry, looked up): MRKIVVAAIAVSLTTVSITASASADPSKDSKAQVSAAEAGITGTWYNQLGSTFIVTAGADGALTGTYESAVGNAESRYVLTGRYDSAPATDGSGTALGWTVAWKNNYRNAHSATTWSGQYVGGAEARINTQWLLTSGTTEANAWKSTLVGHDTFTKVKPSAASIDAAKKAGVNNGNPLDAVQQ
Luciferin 4-monooxygenase (Photinus pyralis), sequence (P08659 whole entry, looked up): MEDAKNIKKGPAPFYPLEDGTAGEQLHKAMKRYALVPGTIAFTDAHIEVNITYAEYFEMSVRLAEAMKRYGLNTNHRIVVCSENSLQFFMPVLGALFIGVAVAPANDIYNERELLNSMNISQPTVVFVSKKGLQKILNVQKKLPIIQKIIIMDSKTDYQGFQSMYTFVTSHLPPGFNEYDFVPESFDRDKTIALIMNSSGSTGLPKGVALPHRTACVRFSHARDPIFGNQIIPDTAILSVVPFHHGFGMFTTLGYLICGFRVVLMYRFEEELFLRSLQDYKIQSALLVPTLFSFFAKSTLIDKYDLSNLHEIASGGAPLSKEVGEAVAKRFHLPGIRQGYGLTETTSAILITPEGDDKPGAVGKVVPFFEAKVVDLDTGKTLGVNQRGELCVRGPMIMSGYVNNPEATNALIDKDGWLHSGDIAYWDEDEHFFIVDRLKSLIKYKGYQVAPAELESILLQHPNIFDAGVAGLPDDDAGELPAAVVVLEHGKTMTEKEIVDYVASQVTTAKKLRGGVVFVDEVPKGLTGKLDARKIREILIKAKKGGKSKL
Follistatin (Homo sapiens), sequence (P19883 whole entry, looked up): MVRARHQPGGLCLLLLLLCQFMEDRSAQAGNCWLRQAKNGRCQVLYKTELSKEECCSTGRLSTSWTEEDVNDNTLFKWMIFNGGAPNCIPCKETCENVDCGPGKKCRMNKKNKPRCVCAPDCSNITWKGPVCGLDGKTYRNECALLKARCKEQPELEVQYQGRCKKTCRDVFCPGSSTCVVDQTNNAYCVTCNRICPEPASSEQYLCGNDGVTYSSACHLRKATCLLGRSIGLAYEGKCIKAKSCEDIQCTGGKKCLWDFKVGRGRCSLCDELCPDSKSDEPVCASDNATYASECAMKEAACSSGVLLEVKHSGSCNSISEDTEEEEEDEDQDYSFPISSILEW

Regarding `CO[C@@H]1COC(=O)CC=C[C@@H](C)[C@@H]2C=C[C@H](O)[C@@H](COC(=O)CCC[C@H]1C)O2`, the composite z-score in assay [1] was 1.59; in [2] it was -0.442; in assay [3], -0.382; in assay [4] it was -0.478; in assay [5] it was 1.06; in [6] it was 1.3. The composite z-score was 1.08 in assay [8]; -0.0297 in [9]; 0.0796 in assay [11]; 1.35 in [16]; -0.118 in [17]; 0.858 in [18]. Also, the values for the composite z-score in assay [19] and in assay [20] were 1.6 and 1.55, respectively. Further, the z-score is -0.992 in [7]; 0.732 (inactive) in [10]; -0.493 (inactive) in assay [12]; 0.0169 (inactive) in assay [13]; -2.36 (inactive) in [14]; -1.91 (inactive) in assay [15].
Consider `COC(=O)[C@H](C)NC(=O)CCC1CC(OC(=O)NCCc2ccc(F)cc2)CC2(CCCC(COC(=O)NCCc3ccc(Cl)cc3)O2)O1` (stereo not given in full), for which the composite z-score in assay [1] amounted to 0.225; in assay [2], 0.966; in [3], 0.167; in assay [4], 0.873; in assay [5], 0.646; in assay [6], 1.05. Moreover, the composite z-score is 1.25 in assay [8]; 0.766 in assay [9]; 0.606 in [11]; 1.07 in [16]; -0.0937 in assay [17]; 2.31 in assay [18]. For the same compound, the composite z-score in assay [19] is -0.177; in assay [20], 1.31. For the same compound, the z-score in assay [7] is 0.994; in assay [10] it was 0.0182 (inactive); in [12], -0.195 (inactive); in assay [13], -0.739 (inactive); in assay [14], -0.0732 (inactive); in [15], -0.195 (inactive).
As to `COC(=O)[C@@H]1CCCN1C(=O)[C@@H](C)CO`, the composite z-score in assay [1] came out at 0.933; in [2], 1.16; in assay [3], 0.21; in assay [4], 0.868; in [5], 0.473; in assay [6] it was 0.723. The composite z-score is 0.29 in [8]; 1.15 in [9]; 0.111 in assay [11]; 0.746 in [16]; -0.183 in assay [17]; 1.26 in [18]. Moreover, the composite z-score in [19] came out at 0.546; in [20], 0.202. For the same compound, the z-score is -1.29 in [7]; 0.09 (inactive) in assay [10]; -2.44 (inactive) in [12]; -0.985 (inactive) in [13]; -0.347 (inactive) in assay [14]; -0.397 (inactive) in [15].
Take `CC1CC/C=C\[C@H]2OC34C=CCN(C(C)C)C(=O)[C@H]3N(CCCO)C(=O)[C@@H]4C2C(=O)O1` (stereo not given in full): the composite z-score in assay [1] was 1.41; in assay [2], -0.883; in assay [3] it was -0.716; in [4], -1.5; in assay [5], -1.07; in assay [6] it was -1.24. In addition, the composite z-score is -0.837 in assay [8]; -1.09 in [9]; -0.439 in [11]; -1.47 in assay [16]; 0.095 in assay [17]; 1.72 in assay [18]. Besides, the figures for the composite z-score in assay [19] and in assay [20] were -1.29 and 0.533, respectively. Besides, the z-score in [7] is 0.439; in assay [10], -0.623 (inactive); in [12] it was -1.03 (inactive); in [13] it was 1.15 (inactive); in assay [14], 0.601 (inactive); in assay [15], 0.371 (inactive).
As for `C=CCOC(=O)[C@H]1[C@@H]2C(=O)O[C@@H](c3ccccc3)[C@@H](c3ccccc3)N2[C@@H](c2ccc(OCCOC(=O)[C@H]3C[C@H]4C(=O)N5CCC[C@H]5C(=O)N4[C@H]3c3cccc(OCCO)c3)cc2)[C@]12C(=O)Nc1ccc(I)cc12`, the composite z-score was 3.59 in assay [1]; 1.25 in assay [2]; -0.259 in assay [3]; 0.97 in assay [4]; 1.46 in [5]; 1.68 in [6]. Besides, the composite z-score turned out to be 1.37 in assay [8]; 1.5 in [9]; 1.83 in [11]; 2.76 in assay [16]; 1.17 in [17]; 1.95 in assay [18]. Further, the composite z-score in [19] amounted to 2.23; in [20], 2.08. Besides, the z-score in assay [7] is 0.445; in [10] it was 0.108 (inactive); in [12] it was 0.156 (inactive); in [13], -0.315 (inactive); in [14], -0.134 (inactive); in assay [15], 0.437 (inactive).

The values are drawn from PubChem BioAssay.
